The list is not random: actives were taken first. Their share in the collection is about 3.3%.
PI5P4Ka inh: blocks human PI5P4K alpha kinase activity; max response, %; 1.2% of 330,000 active; P48426; PI5P4Kalpha enzyme, ADP-Glo luminescence, 60 min; hits give low values; AID 652105; active means max response of -50% or lower; inconclusive means between -30% and -50%; inactive means -30% or higher; further: value at the top dose of about 77 µM; on the % scale 0 is the no-effect control and ±100 the full control effect
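Reactions run in 0.038 M HEPES pH 7.4, 0.28 mM EGTA, 0.1% CHAPS and 5% DMSO, with PI5P4Kalpha, substrate, compound and 5 microM ATP final, one hour at room temperature. Readout is ADP-Glo luminescence.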
D3 ag: D3 dopamine receptor (human) agonism; 0.58% of 410,000 active; AID 652048; D3R DiscoveRx beta-arrestin cells, luminescence, 90 min; max activation, %; P35462; in the data active means max activation above about 30%; further: 0% is about no effect
Target sequence (P35462 whole entry, looked up): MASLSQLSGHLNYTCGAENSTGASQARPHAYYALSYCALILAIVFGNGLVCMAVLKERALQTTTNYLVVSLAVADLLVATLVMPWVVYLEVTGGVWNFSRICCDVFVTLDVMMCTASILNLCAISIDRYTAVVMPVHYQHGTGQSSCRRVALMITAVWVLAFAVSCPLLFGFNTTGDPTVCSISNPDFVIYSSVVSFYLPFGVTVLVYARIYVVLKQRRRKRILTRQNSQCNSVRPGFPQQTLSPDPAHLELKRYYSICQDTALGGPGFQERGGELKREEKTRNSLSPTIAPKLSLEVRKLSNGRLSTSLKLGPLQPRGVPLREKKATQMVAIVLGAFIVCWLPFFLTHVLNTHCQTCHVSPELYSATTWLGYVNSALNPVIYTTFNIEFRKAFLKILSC
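Agonist mode: compounds and dopamine controls were applied to plated cells for 90 min at 37 degrees C after an overnight attachment at 1500 cells/well. Luminescent read-out followed 30 - 60 minutes at room temperature with DiscoveRx detection reagent.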
LDHA inh: blocks human lactate dehydrogenase A; P00338; purified LDHA, NADH/diaphorase-resazurin fluorescence; hits give low values; activity change, % (values are at about 110 or 230 µM); 0.15% of 480,000 active; AID 1347041; in the data active means activity change below about -30%; inconclusive means mostly about -25% to -30%;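 further: plate controls were DMSO wells for no effect and wells without enzyme for full effect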
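Human LDH5 (2 nM) was incubated with 0.06 mM NADH and 0.2 mM pyruvate for 5 min at room temperature in Tris pH 7.4. Remaining NADH was coupled through diaphorase/resazurin, and resorufin fluorescence was read at 0 and 20 min.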
DRD3 antagonist: D3 dopamine receptor (human) antagonism. D3R cells, DiscoveRx beta-arrestin luminescence, antagonist mode; hits give low values. max response, negative = inhibition, %. P35462. 2.5% of 360,000 active; in the data active means max response below about -50%; inconclusive means no clear call, values can overlap the other calls; further: on the % scale 0 is the no-effect control and ±100 the full control effect
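Cells expressing the human receptor were seeded at 1500 cells/well, incubated overnight at 37 degrees C in 5% CO2, then exposed to library compounds with dopamine controls for 90 minutes at 37 degrees C before luminescent detection.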
PI4K2A inh: PI4K2A (human) kinase inhibition | Q9BTU6 | purified PI4K2A, ADP-Glo luminescence, 1 h; hits give low values | activity change, negative = inhibition, % at 76.9 µM | 0.13% of 420,000 active | AID 1346378; in the data active means activity change below about -50%; inconclusive means mostly about -30% to -49%;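 further: -100% = wells without enzyme as full effect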
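In this quantitative HTS, ADP production by PI4K2A was quantified luminescently after 1 h at ambient temperature; 100 microM adenosine served as plate-quality control.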
ADP-Glo counter: ADP-Glo luciferase interference, PI5P4K counter-screen | AID 743285 | shares compounds with PI5P4Ka inh | Potency, µM (highest dose often 76.9 µM), for inactives: at the highest dose activity change, negative = inhibition, actives largely listed as inhibitors | 1,100 tested, under 10 active | ADP-Glo detection counter-screen, luciferase luminescence, no enzyme; active means well fitted curve in the direction sought with a large enough effect; inconclusive means small, poorly fitted or top-dose-only effect, or another doubt; inactive means no such curve, though single readings can be large or run the other way
An asterisk follows results filed as active.

CC(=O)Nc1ccc(OC(=O)N2CCN(/[N+]([O-])=N/Oc3ccc([N+](=O)[O-])cc3[N+](=O)[O-])CC2)cc1 was read as LDHA inh 11.
CN1CCN(c2nccc3c2ncn3C)CC1 was read as PI5P4Ka inh -1, D3 ag 0, LDHA inh -3, DRD3 antagonist -64* and PI4K2A inh 5.
CC(C)NC(=O)NC(=O)CCl was read as LDHA inh 4.
For Cc1cc(/C=C2\C(=O)NC(=O)N(Cc3ccccc3Cl)C2=O)c(C)n1-c1ccc(C(=O)O)cc1 the results were PI5P4Ka inh -52*, D3 ag 12, LDHA inh -14, DRD3 antagonist 3 and PI4K2A inh 4.
`CCOc1ccccc1CN1CCCC(C(=O)c2cc(F)ccc2F)C1` (configuration not stated) gave PI5P4Ka inh 9, D3 ag -20, LDHA inh -2, DRD3 antagonist -72* and PI4K2A inh 2.
Screening CCN(CC)CCOC(=O)C(O)(c1ccccc1)c1ccccc1 returned PI5P4Ka inh 1, D3 ag -56, LDHA inh 3, DRD3 antagonist -26 and PI4K2A inh -2.
`CC(C)NCC(O)c1ccc(C2CCCC2)cc1` (configuration not stated) gave PI5P4Ka inh -9, D3 ag -15, LDHA inh 2, DRD3 antagonist -14, PI4K2A inh 1 and ADP-Glo counter -8%.
For O=C1NC(=S)N(c2ccc(F)cc2)C(=O)/C1=C\c1ccoc1 the results were PI5P4Ka inh -87*, D3 ag -3, LDHA inh -5, DRD3 antagonist -16 and PI4K2A inh inconclusive.
Screening CN1CCN(c2ncnc(Cl)c2N)CC1 returned PI5P4Ka inh -3, D3 ag -8, LDHA inh -3, DRD3 antagonist -1 and PI4K2A inh -2.
Screening CC1CCCC(=O)CCCCCc2cc(O)cc(O)c2C(=O)O1 (configuration not stated) returned LDHA inh 12.
C=CCN1CC[C@]23c4c5ccc(O)c4OC2C(O)C=CC3[C@H]1C5 (some centres not stated) was read as PI5P4Ka inh 4, D3 ag -95, LDHA inh -7, DRD3 antagonist -110* and PI4K2A inh 1.
Cc1ccc(N2C(=O)NC(=O)/C(=C\C=C\c3ccco3)C2=O)cc1 was read as PI5P4Ka inh -29, D3 ag -4, LDHA inh -7, DRD3 antagonist -16 and PI4K2A inh -22.
For O=C1NC(=O)N(c2ccccc2)C(=O)/C1=C/C=C/c1ccco1 the results were PI5P4Ka inh inconclusive, D3 ag 6, LDHA inh 4, DRD3 antagonist 13 and PI4K2A inh -27.
For C=CCN1C(=O)/C(=C\c2ccc(N3CCOCC3)o2)C(=O)NC1=S the results were PI5P4Ka inh -13, D3 ag -2, LDHA inh -3, DRD3 antagonist -6 and PI4K2A inh -6.
Screening COc1ccccc1OCC(=O)N1CCN(Cc2nc(N)c3ccccc3n2)CC1 returned LDHA inh 4.
For CCCNC(=O)N1[C@H]2CC[C@@H]1C(C(=O)OC)=C(c1ccc(OC)c(OC)c1)C2 the results were PI5P4Ka inh -85*, D3 ag 0, LDHA inh -5, DRD3 antagonist -2, PI4K2A inh -1 and ADP-Glo counter -5%.
For C[N+]1(C)[C@@H]2CC[C@H]1CC(OC(=O)[C@@H](CO)c1ccccc1)C2 (some centres not stated) the results were PI5P4Ka inh -58*, D3 ag -3, LDHA inh inconclusive, DRD3 antagonist -28 and PI4K2A inh 2.
Screening Cc1ccc([N+](=O)[O-])[c]2c1[O][Hg]2 returned PI4K2A inh -25.
For COc1cc2[nH]c(C(=O)N3CCC4(CC3)OCCO4)cc2c(OC)c1OC the results were PI5P4Ka inh 15, D3 ag -7, LDHA inh -5, DRD3 antagonist -84* and PI4K2A inh 0.
Screening C[C@]12CC[C@@H]3c4ccc(O)c(O)c4CC[C@H]3[C@@H]1CC[C@@H]2O returned PI5P4Ka inh -74*, D3 ag -10, LDHA inh 18, DRD3 antagonist 0 and PI4K2A inh -2.
O=C(Nc1nc2ccccc2s1)C12CC3CC(CC(C3)C1)C2 was read as LDHA inh 9.
Cc1ccc(-n2c(/C=C/c3ccco3)nc3ccccc3c2=O)cc1 was read as LDHA inh -4.
CCN(CC)CCN=Cc1c(O)n(C2CCCCCC2)c(=O)[nH]c1=O was read as PI5P4Ka inh -7, D3 ag 39*, LDHA inh -2, DRD3 antagonist 0 and PI4K2A inh 5.
For O=C1NC(=O)N(Cc2ccc(F)cc2)C(=O)/C1=C/c1cccs1 the results were PI5P4Ka inh -56*, D3 ag 1, LDHA inh -8, DRD3 antagonist -19 and PI4K2A inh -20.
NCCc1ccc2c(c1)OCCO2 was read as LDHA inh 5.
`O=C(O)c1cc(Cl)nc(Cl)c1` gave LDHA inh 13.
Screening CCCCCn1c(=O)c(C(=O)Nc2ccccc2S(N)(=O)=O)c(O)c2ccccc21 returned PI5P4Ka inh -53*, D3 ag 1, LDHA inh -4, DRD3 antagonist 0, PI4K2A inh 3 and ADP-Glo counter 0%.
`Oc1ccc(Br)cc1CN1CCN(c2ccccc2)CC1` gave D3 ag -48, LDHA inh -1, DRD3 antagonist -95* and PI4K2A inh 2.
Screening CCCCCCCCn1sccc1=O returned PI5P4Ka inh -77*, D3 ag -75, LDHA inh -3, DRD3 antagonist -81* and PI4K2A inh 1.
CCNC(=O)[C@H]1O[C@@H](n2cnc3c(N)ncnc32)[C@H](O)[C@@H]1O was read as PI5P4Ka inh 0, D3 ag 14, LDHA inh -2, DRD3 antagonist 0 and PI4K2A inh -13.
Cn1cnc(CCN)c1 was read as PI5P4Ka inh -4, D3 ag -8, LDHA inh 0, DRD3 antagonist -77* and PI4K2A inh -5.
For COc1cccc(C2SCC(=O)Nc3c2c(C)nn3C)c1OCc1ccccc1C (configuration not stated) the results were LDHA inh 1.
Screening CCc1ccc(CN2CCN(Cc3cc(Br)ccc3O)CC2)cc1 returned PI5P4Ka inh 7, D3 ag -17, LDHA inh -18, DRD3 antagonist -80* and PI4K2A inh 0.
